# How the values were obtained:
# Experiment in all cases: DAPPL (digital affinity profiling via proximity ligation, sequencing); 10 mM Tris-HCl pH 7.5, 50 mM NaCl, 1 mM DTT, 4% glycerol, room temperature, 30 min; GST-TFs on glutathione beads, 16-mer random dsDNA library, 0.1% formaldehyde crosslink after washing; high values mean tight binding
# FEV = molecular target: T1, FEV (Homo sapiens, UniProt Q99581 1-238); settings: protein: recombinant; tags: N-terminal GST; dsDNA, one strand shown
# T1 sequence: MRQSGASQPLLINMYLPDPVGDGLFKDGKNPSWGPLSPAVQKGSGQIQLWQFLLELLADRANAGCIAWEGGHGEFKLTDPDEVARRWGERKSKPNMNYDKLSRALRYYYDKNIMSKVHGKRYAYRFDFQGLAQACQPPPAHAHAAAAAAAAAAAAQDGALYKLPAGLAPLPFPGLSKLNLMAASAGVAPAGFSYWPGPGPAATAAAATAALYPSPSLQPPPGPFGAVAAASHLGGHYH
# Procedure, shortened: (§1)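 Binding signal is each hexamer's read frequency for a factor divided by its frequency in the tag-only sample. The factors were GST-fused human transcription factors from yeast, captured on glutathione beads, DNA-barcoded and pooled with that sample. Pools were incubated with 200 nmole of a random double-stranded 16-mer DNA library in Tris/NaCl/DTT/glycerol buffer at room temperature for 30 min, then washed, crosslinked with 0.1% formaldehyde, proximity-ligated with BsaI/T4 ligase (1 h, 37 °C), PCR-amplified and sequenced on an Illumina NextSeq500.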
# ETV5 = ETV5 (Homo sapiens, UniProt P41161 1-510); settings: protein: recombinant; tags: N-terminal GST; dsDNA, one strand shown
# ETV5, sequence (P41161 whole entry): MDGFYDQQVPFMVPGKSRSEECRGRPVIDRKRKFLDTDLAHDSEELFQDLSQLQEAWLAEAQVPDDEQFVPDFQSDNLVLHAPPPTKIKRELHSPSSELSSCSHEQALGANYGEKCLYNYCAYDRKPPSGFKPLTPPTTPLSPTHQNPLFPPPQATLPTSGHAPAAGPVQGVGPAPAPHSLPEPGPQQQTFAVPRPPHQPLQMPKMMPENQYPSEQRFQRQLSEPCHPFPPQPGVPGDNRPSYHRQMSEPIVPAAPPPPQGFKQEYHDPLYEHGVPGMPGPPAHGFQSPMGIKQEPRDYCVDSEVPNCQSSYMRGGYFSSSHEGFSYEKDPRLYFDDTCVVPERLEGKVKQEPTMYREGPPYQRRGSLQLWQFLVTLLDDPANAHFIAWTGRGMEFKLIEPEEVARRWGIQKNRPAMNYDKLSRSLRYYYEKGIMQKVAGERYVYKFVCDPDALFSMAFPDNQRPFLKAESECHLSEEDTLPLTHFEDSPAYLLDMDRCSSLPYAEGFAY
# Procedure, shortened: as §1
# HSF1 = HSF1 (Homo sapiens, UniProt Q00613 1-529); settings: protein: recombinant; tags: N-terminal GST; chain copies: 3; dsDNA, one strand shown
# HSF1, sequence (Q00613 whole entry): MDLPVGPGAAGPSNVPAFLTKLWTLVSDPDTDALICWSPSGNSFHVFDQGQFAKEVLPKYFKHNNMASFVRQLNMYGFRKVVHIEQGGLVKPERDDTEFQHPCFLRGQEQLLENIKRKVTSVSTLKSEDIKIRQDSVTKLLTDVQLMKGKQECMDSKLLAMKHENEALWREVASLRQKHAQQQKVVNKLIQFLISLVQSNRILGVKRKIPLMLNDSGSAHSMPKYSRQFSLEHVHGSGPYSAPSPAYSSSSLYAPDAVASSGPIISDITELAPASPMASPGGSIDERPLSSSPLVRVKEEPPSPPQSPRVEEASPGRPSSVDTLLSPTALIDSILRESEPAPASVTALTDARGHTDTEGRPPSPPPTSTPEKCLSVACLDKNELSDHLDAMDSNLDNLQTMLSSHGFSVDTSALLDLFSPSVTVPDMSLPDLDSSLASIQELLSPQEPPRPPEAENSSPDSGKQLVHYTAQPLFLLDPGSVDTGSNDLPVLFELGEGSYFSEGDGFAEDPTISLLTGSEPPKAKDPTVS
# Procedure, shortened: as §1
# SPIC = molecular target: T2, SPIC (Homo sapiens, UniProt Q8N5J4 1-248); settings: protein: recombinant; tags: N-terminal GST; dsDNA, one strand shown
# T2 sequence: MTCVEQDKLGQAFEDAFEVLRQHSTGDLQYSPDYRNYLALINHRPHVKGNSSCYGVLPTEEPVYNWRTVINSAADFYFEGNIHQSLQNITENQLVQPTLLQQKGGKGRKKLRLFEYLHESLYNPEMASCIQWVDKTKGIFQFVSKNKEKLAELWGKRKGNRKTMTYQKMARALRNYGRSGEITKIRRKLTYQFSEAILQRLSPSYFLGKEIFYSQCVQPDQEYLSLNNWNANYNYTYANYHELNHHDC
# Procedure, shortened: as §1
# ELF4 = ELF4 (Homo sapiens, UniProt Q99607 1-663); settings: protein: recombinant; tags: N-terminal GST; dsDNA, one strand shown
# ELF4, sequence (Q99607 whole entry): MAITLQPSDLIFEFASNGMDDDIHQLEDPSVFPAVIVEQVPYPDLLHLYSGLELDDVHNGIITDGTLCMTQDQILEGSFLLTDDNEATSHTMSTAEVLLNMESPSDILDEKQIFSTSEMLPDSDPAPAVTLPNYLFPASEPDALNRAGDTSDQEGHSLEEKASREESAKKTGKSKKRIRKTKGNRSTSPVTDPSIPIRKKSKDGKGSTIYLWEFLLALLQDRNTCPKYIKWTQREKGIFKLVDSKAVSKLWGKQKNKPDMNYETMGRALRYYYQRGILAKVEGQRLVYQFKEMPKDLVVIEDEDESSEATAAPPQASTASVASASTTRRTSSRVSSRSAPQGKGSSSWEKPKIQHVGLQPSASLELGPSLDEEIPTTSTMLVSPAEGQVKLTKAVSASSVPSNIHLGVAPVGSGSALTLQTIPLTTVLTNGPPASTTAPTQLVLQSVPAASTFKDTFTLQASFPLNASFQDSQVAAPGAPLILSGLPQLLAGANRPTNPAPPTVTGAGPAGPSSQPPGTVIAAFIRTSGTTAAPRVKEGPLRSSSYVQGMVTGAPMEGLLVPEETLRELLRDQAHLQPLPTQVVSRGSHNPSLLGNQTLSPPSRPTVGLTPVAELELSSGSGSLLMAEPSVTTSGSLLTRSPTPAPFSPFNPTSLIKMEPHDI
# Procedure, shortened: as §1
# ELK4 = molecular target: T3, ELK4 (Homo sapiens, UniProt P28324-2 1-405); settings: protein: recombinant; tags: N-terminal GST; dsDNA, one strand shown
# T3 sequence: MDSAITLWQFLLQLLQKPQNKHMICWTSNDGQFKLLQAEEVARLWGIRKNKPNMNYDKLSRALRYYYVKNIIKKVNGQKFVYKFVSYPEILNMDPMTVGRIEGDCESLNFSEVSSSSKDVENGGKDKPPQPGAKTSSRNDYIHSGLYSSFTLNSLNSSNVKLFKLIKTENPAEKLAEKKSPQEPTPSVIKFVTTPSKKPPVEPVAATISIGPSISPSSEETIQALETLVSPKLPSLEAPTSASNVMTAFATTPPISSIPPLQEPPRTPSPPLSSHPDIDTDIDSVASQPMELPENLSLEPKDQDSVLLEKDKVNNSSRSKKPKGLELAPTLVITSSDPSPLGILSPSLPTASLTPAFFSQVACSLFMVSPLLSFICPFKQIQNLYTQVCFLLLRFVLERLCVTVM
# Procedure, shortened: as §1
# ETV2 = molecular target: T4, ETV2 (Homo sapiens, UniProt O00321 1-342); settings: protein: recombinant; tags: N-terminal GST; dsDNA, one strand shown
# T4 sequence: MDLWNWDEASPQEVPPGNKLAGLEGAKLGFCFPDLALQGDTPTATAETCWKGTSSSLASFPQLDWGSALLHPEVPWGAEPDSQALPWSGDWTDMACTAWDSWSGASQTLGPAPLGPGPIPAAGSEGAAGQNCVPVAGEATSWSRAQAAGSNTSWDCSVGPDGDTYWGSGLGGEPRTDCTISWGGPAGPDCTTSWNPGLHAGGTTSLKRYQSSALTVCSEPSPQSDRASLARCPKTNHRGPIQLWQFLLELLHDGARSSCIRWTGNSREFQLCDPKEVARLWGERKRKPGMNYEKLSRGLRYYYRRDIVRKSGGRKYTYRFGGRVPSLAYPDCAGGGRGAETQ
# Procedure, shortened: as §1
# ELF3 = molecular target: T5, ELF3 (Homo sapiens, UniProt P78545 1-371); settings: protein: recombinant; tags: N-terminal GST; dsDNA, one strand shown
# T5 sequence: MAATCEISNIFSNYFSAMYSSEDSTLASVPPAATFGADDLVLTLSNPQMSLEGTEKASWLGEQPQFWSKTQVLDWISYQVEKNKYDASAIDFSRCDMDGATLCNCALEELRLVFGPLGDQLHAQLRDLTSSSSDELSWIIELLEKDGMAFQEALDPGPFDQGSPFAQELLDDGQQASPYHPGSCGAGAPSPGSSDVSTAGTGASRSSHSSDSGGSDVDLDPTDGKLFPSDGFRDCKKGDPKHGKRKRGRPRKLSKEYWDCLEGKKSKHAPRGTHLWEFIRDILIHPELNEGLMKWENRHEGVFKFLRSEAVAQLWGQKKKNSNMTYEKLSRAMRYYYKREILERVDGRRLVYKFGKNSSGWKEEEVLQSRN
# Procedure, shortened: as §1
# CRX = CRX (Homo sapiens, UniProt O43186 1-299); settings: protein: recombinant; tags: N-terminal GST; dsDNA, one strand shown
# CRX, sequence (O43186 whole entry): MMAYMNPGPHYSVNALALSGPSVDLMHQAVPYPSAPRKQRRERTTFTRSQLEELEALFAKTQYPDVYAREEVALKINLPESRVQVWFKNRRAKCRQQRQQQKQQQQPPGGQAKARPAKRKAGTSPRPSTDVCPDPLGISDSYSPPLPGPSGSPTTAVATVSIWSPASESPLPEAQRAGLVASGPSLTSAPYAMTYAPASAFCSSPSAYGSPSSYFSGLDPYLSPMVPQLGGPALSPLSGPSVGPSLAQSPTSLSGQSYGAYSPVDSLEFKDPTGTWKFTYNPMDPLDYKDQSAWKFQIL
# Procedure, shortened: as §1
# ETV1 = ETV1 (Homo sapiens, UniProt P50549 1-477); settings: protein: recombinant; tags: N-terminal GST; dsDNA, one strand shown
# ETV1, sequence (P50549 whole entry): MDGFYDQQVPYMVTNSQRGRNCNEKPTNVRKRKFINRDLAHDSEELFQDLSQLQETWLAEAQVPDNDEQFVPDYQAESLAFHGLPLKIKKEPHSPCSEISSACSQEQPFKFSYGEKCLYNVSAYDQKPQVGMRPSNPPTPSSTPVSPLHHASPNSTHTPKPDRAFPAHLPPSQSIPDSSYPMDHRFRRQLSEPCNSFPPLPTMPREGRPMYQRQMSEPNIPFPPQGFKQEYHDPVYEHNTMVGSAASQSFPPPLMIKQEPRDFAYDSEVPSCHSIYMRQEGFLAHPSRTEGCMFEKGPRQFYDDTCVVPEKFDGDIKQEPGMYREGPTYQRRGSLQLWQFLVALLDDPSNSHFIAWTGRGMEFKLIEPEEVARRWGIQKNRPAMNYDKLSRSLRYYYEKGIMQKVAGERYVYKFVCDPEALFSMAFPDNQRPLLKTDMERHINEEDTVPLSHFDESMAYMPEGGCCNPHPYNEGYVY
# Procedure, shortened: as §1
# ERF = molecular target: T6, ERF (Homo sapiens, UniProt P50548 1-548); settings: protein: recombinant; tags: N-terminal GST; dsDNA, one strand shown
# T6 sequence: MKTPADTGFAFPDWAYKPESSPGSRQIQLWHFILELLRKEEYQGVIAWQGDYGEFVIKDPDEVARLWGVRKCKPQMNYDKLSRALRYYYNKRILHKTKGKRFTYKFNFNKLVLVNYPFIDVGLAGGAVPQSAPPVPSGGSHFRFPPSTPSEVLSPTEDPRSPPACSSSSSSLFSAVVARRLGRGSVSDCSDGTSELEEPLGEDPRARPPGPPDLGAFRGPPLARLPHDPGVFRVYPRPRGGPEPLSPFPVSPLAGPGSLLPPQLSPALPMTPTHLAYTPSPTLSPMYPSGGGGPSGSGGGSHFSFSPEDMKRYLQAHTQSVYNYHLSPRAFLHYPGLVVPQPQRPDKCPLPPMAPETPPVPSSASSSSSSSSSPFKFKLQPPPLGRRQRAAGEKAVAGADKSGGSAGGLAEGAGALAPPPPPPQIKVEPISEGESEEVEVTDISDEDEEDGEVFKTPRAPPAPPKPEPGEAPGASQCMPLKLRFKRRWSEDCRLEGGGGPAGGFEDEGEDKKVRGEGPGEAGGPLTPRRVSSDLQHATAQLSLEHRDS
# Procedure, shortened: as §1
# ETV3L = molecular target: T7, ETV3L (Homo sapiens, UniProt Q6ZN32 1-361); settings: protein: recombinant; tags: N-terminal GST; dsDNA, one strand shown
# T7 sequence: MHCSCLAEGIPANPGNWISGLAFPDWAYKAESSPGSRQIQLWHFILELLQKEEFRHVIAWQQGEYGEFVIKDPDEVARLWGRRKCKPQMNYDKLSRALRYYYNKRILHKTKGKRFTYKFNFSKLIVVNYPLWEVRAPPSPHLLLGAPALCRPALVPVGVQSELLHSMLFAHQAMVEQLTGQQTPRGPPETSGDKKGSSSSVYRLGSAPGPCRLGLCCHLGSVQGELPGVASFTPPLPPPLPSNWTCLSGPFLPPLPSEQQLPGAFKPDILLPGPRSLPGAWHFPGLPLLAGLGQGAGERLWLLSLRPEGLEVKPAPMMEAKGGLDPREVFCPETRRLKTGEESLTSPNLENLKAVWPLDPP
# Procedure, shortened: as §1
# ETS2 = molecular target: T8, ETS2 (Homo sapiens, UniProt P15036 1-469); settings: protein: recombinant; tags: N-terminal GST; dsDNA, one strand shown
# T8 sequence: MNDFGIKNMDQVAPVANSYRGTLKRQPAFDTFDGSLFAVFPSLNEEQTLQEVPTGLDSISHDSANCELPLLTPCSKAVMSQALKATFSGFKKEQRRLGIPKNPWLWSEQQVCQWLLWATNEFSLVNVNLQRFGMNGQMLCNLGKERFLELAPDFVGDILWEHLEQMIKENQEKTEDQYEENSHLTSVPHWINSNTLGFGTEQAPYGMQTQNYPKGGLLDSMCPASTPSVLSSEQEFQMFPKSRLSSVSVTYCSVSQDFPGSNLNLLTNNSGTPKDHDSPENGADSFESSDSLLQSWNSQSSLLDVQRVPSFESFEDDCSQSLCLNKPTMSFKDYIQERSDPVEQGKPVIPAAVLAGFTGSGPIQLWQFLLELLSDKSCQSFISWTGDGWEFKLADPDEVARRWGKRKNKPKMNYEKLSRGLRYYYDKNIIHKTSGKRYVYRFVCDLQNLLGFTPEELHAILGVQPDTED
# Procedure, shortened: as §1
# SPDEF = molecular target: T9, SPDEF (Homo sapiens, UniProt O95238 1-335); settings: protein: recombinant; tags: N-terminal GST; dsDNA, one strand shown
# T9 sequence: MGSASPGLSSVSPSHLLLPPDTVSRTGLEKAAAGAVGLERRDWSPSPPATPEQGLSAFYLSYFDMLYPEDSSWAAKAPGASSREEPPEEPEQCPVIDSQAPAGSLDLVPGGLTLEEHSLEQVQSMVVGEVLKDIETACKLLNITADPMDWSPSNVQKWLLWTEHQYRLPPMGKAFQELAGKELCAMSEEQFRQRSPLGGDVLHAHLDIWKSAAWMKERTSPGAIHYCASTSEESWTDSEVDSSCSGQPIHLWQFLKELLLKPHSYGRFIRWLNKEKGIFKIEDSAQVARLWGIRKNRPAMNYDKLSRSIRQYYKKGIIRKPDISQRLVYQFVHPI
# Procedure, shortened: as §1
# ETV7 = molecular target: T10, ETV7 (Homo sapiens, UniProt Q9Y603 1-341); settings: protein: recombinant; tags: N-terminal GST; dsDNA, one strand shown
# T10 sequence: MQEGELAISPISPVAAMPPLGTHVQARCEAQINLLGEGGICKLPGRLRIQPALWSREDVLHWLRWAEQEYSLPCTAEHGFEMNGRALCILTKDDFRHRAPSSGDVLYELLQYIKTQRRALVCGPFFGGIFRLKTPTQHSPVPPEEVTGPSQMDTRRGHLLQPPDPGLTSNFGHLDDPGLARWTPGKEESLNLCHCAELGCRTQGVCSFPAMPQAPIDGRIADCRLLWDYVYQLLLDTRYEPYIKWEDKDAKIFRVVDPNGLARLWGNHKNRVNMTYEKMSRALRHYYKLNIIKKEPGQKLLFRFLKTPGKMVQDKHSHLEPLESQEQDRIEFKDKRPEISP
# Procedure, shortened: as §1
# ELF5 = molecular target: T11, ELF5 (Homo sapiens, UniProt Q9UKW6-2 1-255); settings: protein: recombinant; tags: N-terminal GST; dsDNA, one strand shown
# T11 sequence: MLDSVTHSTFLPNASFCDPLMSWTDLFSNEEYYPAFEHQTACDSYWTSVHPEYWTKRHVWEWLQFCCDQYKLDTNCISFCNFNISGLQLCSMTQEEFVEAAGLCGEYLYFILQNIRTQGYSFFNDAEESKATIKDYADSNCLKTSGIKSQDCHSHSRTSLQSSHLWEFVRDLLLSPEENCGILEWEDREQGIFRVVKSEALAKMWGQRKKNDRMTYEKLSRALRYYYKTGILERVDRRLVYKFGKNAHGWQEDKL
# Procedure, shortened: as §1
# ETV3 = molecular target: T12, ETV3 (Homo sapiens, UniProt P41162-2 1-143); settings: protein: recombinant; tags: N-terminal GST; dsDNA, one strand shown
# T12 sequence: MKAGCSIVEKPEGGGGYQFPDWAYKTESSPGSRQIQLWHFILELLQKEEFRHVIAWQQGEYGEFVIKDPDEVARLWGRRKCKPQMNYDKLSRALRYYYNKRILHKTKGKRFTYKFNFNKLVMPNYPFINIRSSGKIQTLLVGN
# Procedure, shortened: as §1
# ETV6 = ETV6 (Homo sapiens, UniProt P41212 1-452); settings: protein: recombinant; tags: N-terminal GST; dsDNA, one strand shown
# ETV6, sequence (P41212 whole entry): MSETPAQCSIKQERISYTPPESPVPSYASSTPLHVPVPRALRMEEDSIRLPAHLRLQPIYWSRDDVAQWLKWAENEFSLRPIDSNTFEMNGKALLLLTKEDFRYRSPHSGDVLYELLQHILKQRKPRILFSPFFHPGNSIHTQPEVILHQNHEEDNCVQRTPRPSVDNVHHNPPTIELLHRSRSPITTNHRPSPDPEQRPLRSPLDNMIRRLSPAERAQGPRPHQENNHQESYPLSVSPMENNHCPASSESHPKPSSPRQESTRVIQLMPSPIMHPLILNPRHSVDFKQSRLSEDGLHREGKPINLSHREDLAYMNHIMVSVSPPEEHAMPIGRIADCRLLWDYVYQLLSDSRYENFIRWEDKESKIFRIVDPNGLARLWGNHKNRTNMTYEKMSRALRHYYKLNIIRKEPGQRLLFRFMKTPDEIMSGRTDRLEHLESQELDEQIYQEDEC
# Procedure, shortened: as §1
sequence,measurement,setting,value
GCTACT,binding signal,FEV,"1.43 fold enrichment (6-mer frequency, TF over GST control)"
same,binding signal,ETV5,"1.39 fold enrichment (6-mer frequency, TF over GST control)"
same,binding signal,HSF1,"1.07 fold enrichment (6-mer frequency, TF over GST control)"
same,binding signal,SPIC,"1.3 fold enrichment (6-mer frequency, TF over GST control)"
same,binding signal,ELF4,"1.28 fold enrichment (6-mer frequency, TF over GST control)"
same,binding signal,ELK4,"1.38 fold enrichment (6-mer frequency, TF over GST control)"
same,binding signal,ETV2,"1.17 fold enrichment (6-mer frequency, TF over GST control)"
same,binding signal,ELF3,"1.47 fold enrichment (6-mer frequency, TF over GST control)"
same,binding signal,CRX,"1.09 fold enrichment (6-mer frequency, TF over GST control)"
same,binding signal,ETV1,"1.32 fold enrichment (6-mer frequency, TF over GST control)"
same,binding signal,ERF,"1.52 fold enrichment (6-mer frequency, TF over GST control)"
same,binding signal,ETV3L,"1.2 fold enrichment (6-mer frequency, TF over GST control)"
same,binding signal,ETS2,"1.39 fold enrichment (6-mer frequency, TF over GST control)"
same,binding signal,SPDEF,"1.27 fold enrichment (6-mer frequency, TF over GST control)"
same,binding signal,ETV7,"1.33 fold enrichment (6-mer frequency, TF over GST control)"
same,binding signal,ELF5,"1.2 fold enrichment (6-mer frequency, TF over GST control)"
same,binding signal,ETV3,"1.19 fold enrichment (6-mer frequency, TF over GST control)"
same,binding signal,ETV6,"1.38 fold enrichment (6-mer frequency, TF over GST control)"
